These results are taken from PubChem BioAssay (Tox21).

Test [1] can be described thus: qHTS assay to identify small molecule antagonists of the thyroid receptor (TR) signaling pathway - cell viability counter screen (AID 743064). Note: nearly all actives have a fitted effect of over 50% in size. Note: potency is the fitted concentration of half-maximal effect. In short, it runs like this:
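Rat GH3 pituitary tumor cells stably expressing two TR response elements driving luciferase were plated, rested 4 h, then dosed with library compounds and T3 (1 nM final). After 23.5 h at 37 °C, CellTiter-Fluor was added for 30 min and fluorescence recorded.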
On the technique in general: qHTS replaces the single test concentration by a dilution series.

Test [2] can be described thus: qHTS assay to identify small molecule antagonists of the thyroid receptor (TR) signaling pathway (AID 743065). Note: nearly all actives have a fitted effect of over 55% in size. Note: potency is the fitted concentration of half-maximal effect. In short, it runs like this:
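Antagonism measured as loss of luciferase signal in GH3 cells stably carrying a TRE-luciferase reporter, co-treated with compound and T3 (1 nM final) for 23.5 h at 37 C. Viability was read in the same well by CellTiter-Fluor.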

Test [3] concerns thyroid hormone receptor (rat, GH3 cells). The experiment in a line: qHTS assay to identify small molecule agonists of the thyroid receptor (TR) signaling pathway (AID 743066; calls by dose curve).
A short description of test [4]: qHTS assay to identify small molecule antagonists of the estrogen receptor alpha (ER-alpha) signaling pathway - cell viability counter screen (AID 743074; calls by dose curve;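 note: HEK293 cells carrying ER-alpha-UAS-bla reporter stimulated with 17beta-estradiol; nearly all actives have a fitted effect of over 45% in size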).
The nature of test [5]: qHTS assay to identify small molecule antagonists of the estrogen receptor alpha (ER-alpha) signaling pathway using the BG1 cell line - cell viability counter screen (AID 743081).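 Note: compound given together with 17beta-estradiol as the ER stimulus; nearly all actives have a fitted effect of over 45% in size.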 Note: potency is the fitted concentration of half-maximal effect.
Test [6] addresses Aromatase (Homo sapiens) (UniProt P11511). The experiment in a line: qHTS assay to identify aromatase inhibitors (AID 743083). Note: nearly all actives have a fitted effect of over 55% in size. Note: potency is the fitted concentration of half-maximal effect.
The target in test [7] is Estrogen receptor (Homo sapiens) (UniProt P03372). The experiment in a line: qHTS assay to identify small molecule agonists of the estrogen receptor alpha (ER-alpha) signaling pathway (AID 743075; calls by dose curve;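 note: HEK293 GripTite cells with ER-alpha and UAS-driven beta-lactamase reporter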).
Test [8] has the same target. In words: qHTS assay to identify small molecule agonists of the estrogen receptor alpha (ER-alpha) signaling pathway using the BG1 cell line (AID 743079). Note: nearly all actives have a fitted effect of over 20% in size. Note: potency is the fitted concentration of half-maximal effect. The settings on record: BG1Luc4E2 cells, ERE-luciferase agonist, 22 h; activation: at 70.3 µM (top of the series).
A short description of test [9]: qHTS assay to identify small molecule antagonists of the estrogen receptor alpha (ER-alpha) signaling pathway using the BG1 cell line (AID 743080; calls by dose curve;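 note: BG1 cells stimulated with 17beta-estradiol alongside compound; nearly all actives have a fitted effect of over 25% in size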; note: potency is the fitted concentration of half-maximal effect). The gist of the method:
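Luciferase inhibition measured with ONE-Glo after 30 min at RT in BG1Luc4E2 cells given test compounds and 17beta-estradiol for 21.5 h at 37 C; CellTiter-Fluor viability read in the same wells beforehand.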

Results filed as inconclusive are left out. Calls of active or inactive are those of the source. Unless noted, calls come from the whole dose curve; as a rule, active = well fitted curve in the direction sought with a large enough effect in the repeat runs; inconclusive = weak or mixed curves; inactive = no such curve, though single readings can be large; an effect the other way counts as inactive or inconclusive.

Estrogen receptor (Homo sapiens), sequence (P03372 whole entry, looked up): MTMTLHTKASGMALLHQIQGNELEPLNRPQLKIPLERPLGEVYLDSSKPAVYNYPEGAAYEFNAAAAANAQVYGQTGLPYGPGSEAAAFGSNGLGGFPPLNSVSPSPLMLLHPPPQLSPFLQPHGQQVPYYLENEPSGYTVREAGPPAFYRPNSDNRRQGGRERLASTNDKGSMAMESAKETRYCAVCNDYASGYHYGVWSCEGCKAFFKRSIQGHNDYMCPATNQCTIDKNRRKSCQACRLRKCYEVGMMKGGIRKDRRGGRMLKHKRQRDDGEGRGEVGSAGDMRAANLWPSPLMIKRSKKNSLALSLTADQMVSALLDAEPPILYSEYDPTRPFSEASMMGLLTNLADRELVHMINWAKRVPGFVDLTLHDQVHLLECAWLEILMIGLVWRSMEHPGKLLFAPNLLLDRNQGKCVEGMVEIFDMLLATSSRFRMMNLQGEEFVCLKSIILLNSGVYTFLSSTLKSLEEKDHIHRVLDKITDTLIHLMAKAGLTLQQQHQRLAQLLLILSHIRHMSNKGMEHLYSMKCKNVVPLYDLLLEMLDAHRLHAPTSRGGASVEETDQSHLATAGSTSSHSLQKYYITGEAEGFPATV
Aromatase (Homo sapiens), sequence (P11511 whole entry, looked up): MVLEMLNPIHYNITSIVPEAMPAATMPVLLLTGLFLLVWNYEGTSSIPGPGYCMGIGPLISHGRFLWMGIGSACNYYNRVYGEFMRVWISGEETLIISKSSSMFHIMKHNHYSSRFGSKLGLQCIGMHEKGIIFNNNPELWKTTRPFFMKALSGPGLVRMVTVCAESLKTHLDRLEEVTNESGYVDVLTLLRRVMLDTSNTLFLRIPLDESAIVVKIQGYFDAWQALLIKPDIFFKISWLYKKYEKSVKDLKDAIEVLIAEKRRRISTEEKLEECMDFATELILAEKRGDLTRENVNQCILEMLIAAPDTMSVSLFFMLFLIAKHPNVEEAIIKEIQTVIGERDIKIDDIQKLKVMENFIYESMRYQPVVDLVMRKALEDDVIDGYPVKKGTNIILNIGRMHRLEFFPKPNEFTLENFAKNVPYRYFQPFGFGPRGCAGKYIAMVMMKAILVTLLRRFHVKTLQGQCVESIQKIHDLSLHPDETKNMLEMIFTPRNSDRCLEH

Take `CCCCCCCCCCCCCCCCCC(=O)OC[C@@H](O)[C@H]1OC[C@H](O)[C@H]1O`: the Potency entry in test [1], in test [2], in [3], in test [4], in [5] and in [6] was “inactive” throughout.

As for `CN(C)C=Nc1c(I)cc(I)c(CCC(=O)O)c1I`, the Potency result in [1], in test [2], in [3], in test [4], in test [7] and in test [8] was “inactive” throughout. Besides, the Potency result in [5] and in test [6] was “inactive” each time.

As for `CC(=O)OCC(=O)[C@@]1(O)[C@H](C)C[C@H]2[C@@H]3C[C@H](F)C4=CC(=O)C=C[C@]4(C)[C@H]3[C@@H](O)C[C@@]21C`, the Potency entry in test [1], in test [2], in [3], in test [4], in test [7] and in [8] was “inactive” each time. In test [6], the Potency result was “inactive”.

As for `[O]=[Bi][O][Bi]=[O]`, the Potency result in [1], in test [2], in test [3], in test [4], in test [5] and in test [6] was “inactive” in each case.

Take `CCN(CC)CCOc1ccccc1OC`: the Potency entry in test [1], in test [2], in test [3], in test [4], in test [5] and in test [6] was “inactive” each time.

`Cc1c(N)nc(C(CC(N)=O)NCC(N)C(N)=O)nc1C(=O)NC(C(=O)NC(C)C(O)C(C)C(=O)NC(C(=O)NCCc1nc(-c2nc(C(=O)NCCCN[C@@H](C)c3ccccc3)cs2)cs1)C(C)O)C(O[C@@H]1O[C@@H](CO)[C@@H](O)[C@H](O)[C@@H]1O[C@H]1O[C@H](CO)[C@@H](O)[C@H](OC(N)=O)[C@@H]1O)c1cnc[nH]1` (stereo partly specified): the Potency in [1] was 1.68 µM (active); in [2], 3.76 µM (active). For the same molecule, the Potency entry in test [3], in test [4] and in test [5] was “inactive” each time.

Turning to `O=C1NC(=O)[C@H]2[C@@H]1[C@@H]1C=C[C@H]2C1`, the Potency entry in test [1], in test [2], in test [3], in [4], in test [5] and in test [6] was “inactive” in each case.

Take `C=C1CC2C3CCC4=CC(=O)C=C[C@]4(C)[C@@]3(F)[C@@H](O)C[C@]2(C)[C@@]1(O)C(=O)COC(C)=O` (stereo partly specified): the Potency entry in test [1], in [2], in [3], in [4], in [7] and in [6] was “inactive” in each case.

Take `CNC(=O)c1c(I)c(C(=O)NCC(=O)Nc2c(I)c(C(=O)O)c(I)c(C(=O)NCCO)c2I)c(I)c(N(C)C(C)=O)c1I`: the Potency entry in [1], in [2], in [3], in [4] and in [5] was “inactive” each time.

As for `CO[C@@H]1[C@@H](O[C@@H]2O[C@H](C)[C@@H](O[C@H]3C[C@@](C)(O)[C@@H](OC(=O)CC(C)C)[C@H](C)O3)[C@H](N(C)C)[C@H]2O)[C@@H](CC=O)C[C@@H](C)C(=O)/C=C/C2OC2C[C@@H](C)OC(=O)C[C@H]1OC(C)=O` (stereo partly specified), the Potency in [1] is 29.8 µM (active); in test [2], 23.7 µM (active). The Potency entry in test [3], in test [4], in [7], in test [9] and in test [6] was “inactive” in each case.

In the case of `CNC(=O)[C@H](Cc1c[nH]c2ccccc12)NC(=O)[C@@H](CC(=O)NO)CC(C)C`, the Potency was 1.68 µM (active) in test [1] and 2.66 µM (active) in test [5]. In addition, the Potency entry in test [2], in test [3] and in test [4] was “inactive” in each case.

On to `Cc1cc(Nc2ccccc2C(=O)O)ccc1Cl`, for which the Potency entry in [1], in test [3], in test [4], in test [7], in test [9] and in test [6] was “inactive” in each case. Also, the Potency in [2] is 26.6 µM (active).

With `O=C(O)c1nc(=O)[nH]c(=O)[nH]1`, the Potency entry in [1], in [2], in test [3], in test [4], in test [5] and in test [6] was “inactive” in each case.

As for `CC[C@@]1(O)C(=O)OCc2c1cc1n(c2=O)Cc2cc3c([N+](=O)[O-])cccc3nc2-1`, the Potency in [1] is 2.37 µM (active); in test [2], 0.473 µM (active); in [9], 0.266 µM (active); in test [6], 0.596 µM (active). The Potency entry in [3], in [4] and in [7] was “inactive” throughout.

On to `C[C@@H]1C[C@H]2[C@@H]3CCC4=CC(=O)C=C[C@]4(C)[C@@]3(F)[C@@H](O)C[C@]2(C)[C@@]1(O)C(=O)COC(=O)c1cccc(S(=O)(=O)O)c1`, for which the Potency result in test [1], in test [2], in [3], in test [4], in test [7] and in [5] was “inactive” in each case. Also, the Potency entry in [6] is “inactive”. In addition, in test [8], the Potency is 15 µM (active).

In the case of `Nc1nc(=O)n([C@@H]2CS[C@H](CO)O2)cc1F`, the Potency result in test [1], in [2], in test [3], in [4] and in [5] was “inactive” in each case.

For the molecule `COc1ccc(CC2c3cc(OC)c(OC)cc3CC[N+]2(C)CCC(=O)OCCCCCOC(=O)CC[N+]2(C)CCc3cc(OC)c(OC)cc3C2Cc2ccc(OC)c(OC)c2)cc1OC` (stereo unspecified), the Potency entry in [1], in [2], in test [3], in test [4], in [5] and in test [6] was “inactive” in each case.

`CC(=O)Nc1ccc(OC(=O)c2ccccc2O)cc1`: the Potency entry in [1], in test [2], in test [3], in test [4], in test [5] and in test [6] was “inactive” in each case.

Turning to `COc1ccccc1N1CCN(CCCC(=O)c2ccc(F)cc2)CC1`, the Potency result in [1], in test [2], in [3], in [4] and in test [6] was “inactive” throughout.

For the molecule `CCCOc1ccc2nc(NC(=O)OC)sc2c1`, the values for the Potency in [1] and in test [2] were 10.6 µM (active) and 2.37 µM (active), respectively. The Potency result in test [3], in [4], in test [5] and in [6] was “inactive” each time.

Turning to `NNc1nnc(Cc2ccncc2)c2ccccc12`, the Potency result in test [1], in test [3] and in test [4] was “inactive” in each case. Besides, the Potency in [2] was 4.73 µM (active); in [6] it was 13.3 µM (active).

With `CCN(CC)CCOCCOC(=O)C(CC)(CC)c1ccccc1`, the Potency in test [1] was 26.6 µM (active); in test [2] it was 23.7 µM (active). Also, the Potency result in test [3], in test [4] and in test [6] was “inactive” throughout.

For the molecule `CC(C)(S)[C@@H](N)C(=O)O`, the Potency result in test [1], in test [2], in test [3], in [4], in [5] and in test [6] was “inactive” in each case.

Turning to `COc1c(O[C@@H]2O[C@H](CO)[C@@H](O)[C@H](O)[C@H]2O)cc2c(c1OC)-c1ccc(SC)c(=O)cc1[C@@H](NC(C)=O)CC2`, the Potency result in [1], in test [2], in test [3], in test [4], in test [5] and in test [6] was “inactive” in each case.

For the molecule `CCCC1C(=O)N2C(N(C)C)=Nc3ccc(C)cc3N2C1=O` (stereo unspecified), the Potency result in [1], in test [2], in test [3], in test [4], in test [5] and in [6] was “inactive” each time.
